Sampled rows, rich in hits. Any-hit rate of the full collection: about 1.1%.
IP6K1 inh: IP6K1 kinase inhibition; IP6K1 kinase, ADP-Glo luminescence, 2 h; hits give low values; activity change, % (series mostly up to about 58 µM); hit rate 0.81% among 140,000; AID 1645851; in the data active = activity change below about -25%
Target sequence (Q92551 whole entry, looked up): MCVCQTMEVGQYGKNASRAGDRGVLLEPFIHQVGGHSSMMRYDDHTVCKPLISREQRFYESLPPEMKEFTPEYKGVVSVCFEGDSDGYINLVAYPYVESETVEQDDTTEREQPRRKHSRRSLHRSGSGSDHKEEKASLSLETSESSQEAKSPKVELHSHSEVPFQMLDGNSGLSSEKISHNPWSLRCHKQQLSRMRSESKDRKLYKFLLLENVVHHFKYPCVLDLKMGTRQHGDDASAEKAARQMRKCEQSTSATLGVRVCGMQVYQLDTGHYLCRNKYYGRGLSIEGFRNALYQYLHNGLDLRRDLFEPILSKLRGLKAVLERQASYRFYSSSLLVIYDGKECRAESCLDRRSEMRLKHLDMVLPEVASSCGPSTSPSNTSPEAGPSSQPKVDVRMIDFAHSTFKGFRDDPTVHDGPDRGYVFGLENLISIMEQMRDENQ
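ADP-Glo luminescence measures ADP made by human IP6K1 during a 2 h RT reaction with ATP/IP6 (mix at 1.3 mM/130 uM); top library doses 57.5 and 19.1 uM final.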
SNCA expr inhib: SNCA gene expression inhibition; hit rate 0.17% among 140,000; Potency, µM (top dose mostly 57.2 µM), without a hit: at the highest dose activity change, negative = inhibition, most hits filed as inhibitors; AID 1671194; HEK-293 SNCA-luciferase knock-in, luminescence, 24 h;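 also: potency is read from the fitted curve at half-maximal effect; plate controls were DMSO cells for no effect and cell-free wells for full effect; nearly all actives have a fitted effect of over 45% in size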
SNCA viab count: reduces viability of HEK-293 SNCA reporter cells. Potency, µM (top dose mostly 57.1 µM), for the others: at the highest dose activity change, negative = cytotoxicity, most hits filed as cytotoxic. hit rate 0.12% among 150,000. HEK-293-SNCA-luc viability, GF-AFC fluorescence, 24 h. AID 1671193;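 also: potency is read from the fitted curve at half-maximal effect; 0% = DMSO-treated cells and -100% = medium-only wells without cells; nearly all actives have a fitted effect of over 30% in size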
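Cytotoxicity counterscreen: after 24 h compound treatment of genome-edited SNCA-luciferase HEK-293 cells, live-cell protease substrate GF-AFC read by fluorescence after 30 min; activity scaled between DMSO (0%) and medium-only (-100%), curves Hill-fitted.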
GPT2 inhibitor: blocks human glutamate pyruvate transaminase 2; AID 1671188; hit rate 0.25% among 100,000; Potency, µM (highest dose often 57.7 µM), for inactives: at the highest dose activity change, negative = inhibition, actives largely listed as inhibitors; Recombinant GPT2, coupled pyruvate oxidase/HRP Amplex Red fluorescence; also: potency is read from the fitted curve at half-maximal effect; nearly all actives have a fitted effect of over 60% in size
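Inhibition is scored from Amplex Red fluorescence generated when pyruvate oxidase and HRP act on pyruvate released by GPT2. Reactions contain 10ng/uL enzyme, 250uM a-KG and 2mM L-alanine and run 30 min at room temperature.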
Starred values were filed as active, the others as inactive; i = inactive; ? = inconclusive; . = not tested or not shown; ! = a repeat was not active; [ ] = remark or other dose. Unless noted, calls follow the shape of the dose curve; as a rule, active = well fitted curve in the direction sought with a large enough effect; inconclusive = small, poorly fitted or top-dose-only effect, or another doubt; inactive = no such curve, though single readings can be large; an effect the other way counts as inactive or inconclusive. Unless noted, % is scaled to controls: 0 for no effect and ±100 for the full control effect.

SMILES | IP6K1 inh | SNCA expr inhib | SNCA viab count | GPT2 inhibitor
CC(C)CN(CCCNC(=O)CN1C(=O)COc2ccc(S(=O)(=O)N3CCCCCC3)cc21)CC(C)C | 10.0 | 28.2µM* | 8.6% | .
O=C(Nc1cccc(C(F)(F)F)c1)c1cc(-c2ccc(Cl)cc2)on1 | 7.0 | 1.7% | 4.4% | .
O=C(NCc1ccc2c(c1)CCN2C(=O)c1ccncc1)c1ccccc1Br | -2.1 | -15.8% | 2.6% | .
Cc1ccc(NC(=O)c2ccccc2)c(NC(=O)C2CCN(CC(N)=O)CC2)c1 | -1.6 | 38.7% | 2.1% | i
COc1ccc(F)c(F)c1C(=O)c1cnc(NC2CCN(S(C)(=O)=O)CC2)nc1N | -4.2 | 13.6µM* | ? | 2.3%
O=C(CCC1CCN(c2cc(NC3CC3)ncn2)CC1)NCc1ccc(F)cc1F | 19.2 | 3.55µM* | -5.6% | i
Cc1nc2ccccc2n1CCC(=O)N1CC[C@H](CO)[C@@H](O)C1 | 15.6 | -0.1% | -1.9% | 0.9%
COc1cccc(-c2cn3cc(C(=O)N4CCOCC4)nc3s2)c1 | -8.5 | 12.6µM* | ? | 2.1%
Cc1ccccc1C(=O)n1nc(-c2cccnc2)nc1NCc1ccccc1 | 20.2 | -3.0% | 0.5% | .
CCNc1cc(N2CCC(CCC(=O)Nc3cccc(OC)c3)CC2)ncn1 | 10.2 | 7.94µM* | 0.4% | 3.3%
CCCSc1ncc(Cl)c(C(=O)N(Cc2ccccc2)c2ccc(OC)cc2)n1 | 2.5 | ? | 2.0% | .
O=C(Cc1ccccc1)Nc1sc2c(c1C(=O)Nc1ccc(Cl)cc1)CCCC2 | -30.4* | 28.2% | 0.0% | .
O=C(c1cc2ccc3cccnc3c2[nH]1)N1CCCCC1 | -17.0 | ? | -2.3% | .
CCS(=O)(=O)c1oc(-c2ccc(F)cc2)nc1S(=O)(=O)c1ccccc1 | -7.8 | ? | 7.94µM* | .
CN1CCN(c2ccc(-c3cc4c(ccn4C)c(C(=O)NCCN4CCNC4=O)n3)cc2)CC1 | -2.2 | -6.8% | -5.9% | 0.6%
Cc1ccccc1N(C)C1CN(C(=O)c2ccc(C(F)(F)F)cc2)C1 | -9.9 | 0.2% | -12.6% | ?
Cc1ncsc1CCN(C)C(=O)c1cc(=O)[nH]c(=O)[nH]1 | 8.8 | -3.3% | 7.7% | i
Oc1cc(O)cc(C=Cc2ccc(O)c(O)c2)c1 | . | -1.2% | -13.6% | 4.32µM*
CS(=O)(=O)c1ncc(Cl)c(C(=O)N2CCN(c3cccc(Cl)c3)CC2)n1 | -25.7* | ? | ? | .
CCN(CC)Cc1ccc2cc(COC(=O)Nc3ccc(C(=O)NO)cc3)ccc2c1 | 11.4 | -8.9% | ? | 15.3µM*
O=C(Cn1cc(SCc2cccc(F)c2)c2ccccc21)N1CCOCC1 | -1.4 | 99.6% | -22.6% | .
Cc1nc(C2(C)CCN(C(=O)C3CCN(S(=O)(=O)c4ccc5c(c4)oc(=O)n5C)CC3)CC2)no1 | 19.0 | -27.1% | -9.6% | i
COc1ccc(C(=O)N2CCOCC3(CN(Cc4cccc(Cl)c4)C3)C2)cc1OC | 25.2 | ? | -24.8%[87.6 µM] | -12.8%[88.5 µM]
CCn1c(=N)n(CCOc2ccc(Br)cc2)c2ccccc21 | 24.8 | 25.1µM* | ? | .
CN(C)Cc1nnc(C2CCN(Cc3cnc(-c4ccccn4)nc3)CC2)n1C | -6.3 | 9.8% | -1.4% | -3.1%
SMILES | IP6K1 inh | SNCA expr inhib | SNCA viab count | GPT2 inhibitor
CN(C)C(=O)NC1(c2ccccc2)CCN(CCC[C@]2(c3ccc(Cl)c(Cl)c3)CCCN(C(=O)c3ccccc3)C2)CC1 | 0.5 | . | ? | -2.8%
NC(=O)C1CCCc2c1[nH]c1ccc(Cl)cc21 (stereo unspecified) | . | 8.57µM* | ? | -21.2%
CCOc1ccc2c(n1)CCN(C(=O)Nc1cc(C)ccc1C)C2 | -13.9 | 84.1% | -3.9%[12.5 µM] | i
CSc1ccc(/C=C/c2nc3ccccc3n2S(=O)(=O)c2cccc(Cl)c2)cc1 | -40.8* | ? | -4.4% | .
NC(=O)[C@H]1CCCCc2c1[nH]c1ccc(Cl)cc21 | 3.7 | . | -5.4%[23.9 µM] | -11.8%[27.3 µM]
CCn1c(=O)c2c(cc(C)n2C)n(CC(=O)Nc2c(C)cccc2C)c1=O | 35.5 | ? | 28.2µM* | i
c1cc2c(cc1CN1CCCCC1)CNCCO2 | -2.5 | -23.6% | -12.8% | -21.4%
COc1ccc(NC(=O)c2cc(-c3ccc[nH]3)n[nH]2)cc1 | 6.4 | 20.3% | -6.7% | 4.2%
CC(C)C[C@H](NC(=O)[C@@H](NC(=O)c1cccc(-c2ccccc2)n1)[C@@H](C)O)B(O)O | 15.0 | 0.0607µM* | 0.0474µM*! | i
Cc1ccc(CNC(=O)c2cc3c(=O)oc4ccc(C)cc4c3s2)cc1 | 6.2 | 6.5% | -5.5% | .
COc1ccc(-c2cn3cc(C(=O)N4CCOCC4)nc3s2)cc1 | 9.5 | -87.4%[87.6 µM] | -7.7%[87.6 µM] | i
CCNc1cc(N2CCC(CCC(=O)O)CC2)ncn1 | 0.1 | 1.26µM* | 10.6% | i
O=S(=O)(NCCc1csc2nc(-c3ccc(F)cc3)nn12)c1ccc(Br)cc1 | 3.4 | -21.6% | -16.3% | .
COc1ccc(NC(=O)CSc2nnc3scc(-c4ccc(Cl)cc4)n23)cc1 | 32.6 | -6.9% | ? | .
O=C(c1cccc(F)c1)N1CCCC(Cc2noc(-c3ccccc3)n2)C1 (stereo unspecified) | 6.0 | ? | 3.55µM* | -35.6%
CC(=O)OC1C(C)C2C(OC3OC(CO)C(O)C(O)C3O)OC=C(C(=O)O)C2C1OC(=O)c1ccccc1 (stereo unspecified) | 7.0 | . | -8.8%[23.9 µM] | i
c1ccc(CN2CCCCC2c2nc(CCOCC3CCCC3)no2)nc1 (stereo unspecified) | 5.0 | 22.4µM* | 4.2%[12.5 µM] | -6.1%
CCOC(=O)N1CCC(Nc2ccc(Cl)cc2N)CC1 | -12.3 | -38.9%[25.6 µM] | -31.7%[23.9 µM] | 8.91µM*
C/C1=C/CCC2=CC(OC2=O)C(C)(C)/C=C/C1=O (stereo unspecified) | 3.8 | . | 7.52µM* | i
CC(C)C[C@H](NC(=O)CNC(=O)c1cc(Cl)ccc1Cl)B(O)O | . | 0.541µM* | ? | i
Cc1nn2c(c1-c1ccccc1Oc1ccccc1)N(Cc1ccc(C(=O)O)s1)CCC2 | 7.6 | 12.6µM* | ? | i
CCCN(CC1CCOC1)C(=O)Nc1ccccc1 (stereo unspecified) | 6.3 | 23.2% | -7.5% | i

Screening results (PubChem)
